About 4,300 (8.3%) of roughly 52,000 compounds were called active. The list comes from a sample in which actives are over-represented; it also holds similar structures and randomly drawn compounds. Unmarked numbers belong to inactive results. Rule as the data show it: active = survival mostly below about 52% (no sharp cut-off); inactive = mostly above about 56%.
Test system: DeltatarO mutant
Test: growth inhibition of S. aureus wild type versus tarO mutant, primary screen, teichoic acid synthesis inhibitors, RN4220, OD600 (AID 463173)
Settings: OD600, 18 h, stronger effect = lower value, screened at 18.75 µg/mL (by protocol)

Row | SMILES | survival
1 | CCOc1ccc(NC(=O)C2CC(=O)N(c3ccc(C(C)C)cc3)C2)cc1 (stereo unspecified) | 91%
2 | Cc1c(C(=O)N2CCCC2)oc2c1-c1nn(CC(=O)NC(C)c3ccccc3)cc1CC2 (stereo unspecified) | 72%
3 | CCCc1nc2sc3c(N4CCC(C)CC4)ncnc3c2c2c1CCCC2 | 61%
4 | O=C(Cn1ncc2c(=O)oc3ccccc3c21)NCc1ccc(Cl)cc1 | 86%
5 | CCc1ccc(CNC(=O)Cn2nc(C)n3c(cc4cc(C)ccc43)c2=O)cc1 | 83%
6 | CCCOc1ccc(CNC(=O)c2cc3oc4ccccc4c3n2C)cc1 | 73%
7 | NC(=O)C1CCN(S(=O)(=O)c2ccc(N3CCCCS3(=O)=O)cc2)CC1 | 116%
8 | O=S(=O)(NCCc1nnc2ccc(SCc3ccc(Cl)cc3Cl)nn12)c1ccccc1 | 37% (active)
9 | CCOc1ccc(CNC(=O)c2cc3c(=O)n(Cc4cccs4)ccc3nc2C)cc1 | 112%
10 | Cc1ccc(OCC(=O)NCC(=O)OCc2cc(=O)n3nc(C(C)C)sc3n2)cc1 | 97%
11 | CCN(Cc1ccccc1)C(=O)Cn1c(=O)n(Cc2ccccc2)c(=O)c2c1c1cc(OC)ccc1n2C | 59%
12 | CC(C)(C)C(=O)N1CCCC(c2nc3c(nnn3Cc3ccc(C(C)(C)C)cc3)c(=O)[nH]2)C1 (stereo unspecified) | 1% (active)
13 | COc1ccc(S(=O)(=O)N(CC(=O)Nc2cccnc2)c2ccc(Cl)cc2)cc1 | 30% (active)
14 | Cc1ccc(CN(C(=O)COc2ccccc2[N+](=O)[O-])c2ccccn2)cc1 | 46%
15 | CCCc1cc(=O)[nH]c(SCc2nc(-c3ccccc3)no2)n1 | 0% (active)
16 | COc1ccc(Cl)cc1C(=O)CSc1nnnn1C1CCCCC1 | 93%
17 | CCOC(=O)c1cnc2ccc(OCC)cc2c1NCCc1ccc(OC)c(OC)c1 | 116%
18 | Cc1nc2nc(NC(=O)c3ccc(Cl)cc3)[nH]n2c(=O)c1Cc1ccccc1 | 105%
19 | CCOc1ccc(NC(=O)c2cc(S(=O)(=O)N3CCCCCC3)cn2C)cc1 | 120%
20 | COc1cc(-c2noc(-c3ccc(N4CCOCC4)c([N+](=O)[O-])c3)n2)cc(OC)c1OC | 66%
21 | Cc1nn(C(C)(C)C)c(OC(=O)c2cccc(F)c2)c1Sc1ccccc1 | 24% (active)
22 | CCN(C(=O)Cn1nc(Cc2ccncc2)c2ccccc2c1=O)c1cccc(Cl)c1 | 83%
23 | Cc1c(Cl)cccc1NS(=O)(=O)c1ccc2[nH]cc(C(=O)NC3CCCC3)c(=O)c2c1 | 7% (active)

Row | SMILES | survival
24 | CC(=O)c1ccc(NC(=O)CN(C)S(=O)(=O)c2cc3c(cc2Cl)NC(=O)CO3)cc1 | 72%
25 | Cc1ccc2[nH]c(=O)c3cc(C(=O)NCCc4ccc(Cl)cc4)sc3c2c1 | 74%
26 | CCc1ccc(NC(=O)CC2C(=O)N(c3cccc(C)c3)C(=O)N2Cc2cccc(OC)c2)cc1 (stereo unspecified) | 92%
27 | Cc1ccc(NC(=O)Cn2cc(C(=O)C3CC3)c3ccccc32)c(C)c1 | 90%
28 | Cc1ccc(Cn2c(CN3CCN(c4cccc(Cl)c4)CC3)nc3c2c(=O)n(C)c(=O)n3C)cc1 | 107%
29 | Cc1cccc(N2C(=O)CS/C2=N/NC(=O)c2cccc(Cl)c2)c1 | 97%
30 | Cc1ccc(S(=O)(=O)Nc2ccc3c(c2)CCCN3C(=O)c2cccs2)cc1 | 75%
31 | COc1ccc(C)cc1NS(=O)(=O)c1cc2c3c(c1)CC(=O)N3CCC2 | 105%
32 | Cc1ccc2c(c1)N(C(=O)N1CCC(C(=O)NCc3ccccc3C)CC1)CC(C)O2 (stereo unspecified) | 74%
33 | COc1cc(/C=C/c2nc3cc(Cl)ccc3c(=O)n2-c2cccc(C(F)(F)F)c2)cc(OC)c1OC | 96%
34 | Cc1ccc(-n2c(=O)c3c(c4cc(C)ccc4n3C)n(CC(=O)Nc3c(C)cccc3C)c2=O)cc1 | 123%
35 | CCC1=Nc2cc(C(=O)NC3CCCC3)ccc2Sc2ccc(Br)cc21 | 44% (active)
36 | CCOC(=O)N1CCC(NC(=O)c2cnn(-c3ccc(C)cc3C)c2C2CCN(C(=O)OC(C)(C)C)CC2)CC1 | 124%
37 | COc1ccc(OCC(=O)NCc2ccc3c(c2)CCN3C(=O)c2cccc(C)c2)cc1 | 82%
38 | Cc1ccc(Cl)cc1NC(=O)C(=O)NCCc1sc(-c2ccc(F)cc2)nc1C | 90%
39 | COc1ccc(CCNC(=O)c2cc3c(=O)n4ccccc4nc3n2C)cc1 | 61%
40 | COc1ccccc1-c1nnc(C2CCN(C(=O)c3ccc(C)cc3)CC2)o1 | 91%
41 | Cc1cccc(N2CCN(C(=O)c3ccc4nc(N5CCC(C)CC5)sc4c3)CC2)c1C | 1% (active)
42 | CC1CCN(S(=O)(=O)c2cc(C(=O)N3CCN(c4ccccc4F)CC3)n(C)c2)CC1 | 70%
43 | Cn1nc(C(=O)N2CCN(c3cccc(Cl)c3)CC2)c2c1-c1ccccc1S(=O)(=O)C2 | 37% (active)
44 | COc1cccc(NC(=O)N(Cc2nc3ccccc3c(=O)[nH]2)C2CCCCC2)c1 | 83%
45 | CCc1ccc2[nH]c(=O)c(C(c3nnnn3C3CCCC3)N(Cc3ccccc3)Cc3ccco3)cc2c1 (stereo unspecified) | 104%
46 | CC(C)c1ccc(NC(=O)C(C)N(c2ccccc2)S(C)(=O)=O)cc1 (stereo unspecified) | 65%
